This passage reports z-score and composite z-score results from PubChem BioAssay.

A short description of assay [1]: resazurin metabolic signal in HepG2 cells – cell-based, resazurin fluorescence, 24 h, PK04 Diversity Set, profiling panel (AID 1172). Further: test concentration not given here. As to conditions: HepG2 viability, higher = more signal.
Assay [2] is described as follows: budding yeast growth changes without added modifier – OD600, strain BY4716, 24 h, basal condition, primary screen (AID 1173). The conditions noted are these: S. cerevisiae BY4716 growth, OD600, 24 h; higher = more signal, called active from +8 up or from −8 down.
The nature of assay [3]: viability profiling in MM1S myeloma cells – cell-based, resazurin fluorescence, basal, 24 h, PK04 Diversity Set, profiling panel (AID 1174).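 Further: MM1S multiple myeloma cell line; test concentration not given here.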 The conditions noted are these: higher = more signal, called active from +8 up or from −8 down.
Assay [4] concerns the target Dihydroorotate dehydrogenase (quinone), mitochondrial (Plasmodium falciparum (isolate 3D7)) (UniProt Q08210). The experiment in a line: inhibition of P. falciparum DHODH – biochemical, C-terminal His tag, absorbance 600 nm, primary screen (AID 1175).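 Further: recombinant parasite enzyme with a five histidine tag at its C terminus; test concentration not given here.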 The conditions noted are these: PfDHODH enzyme, DCIP absorbance 600 nm; higher = more signal, called active from +8 up or from −8 down.

Assay [5] is described as follows: inhibition of PAO1 biofilm formation – strain PAO1, LB-PBS medium, absorbance 600 nm, primary screen (AID 1176). Further: test concentration not given here. As to conditions: P. aeruginosa PAO1 growth/biofilm, A600, 12 h; higher = more signal.
Assay [6] is described as follows: growth modulation of vineyard yeast isolate – strain RM11-1a, OD600, basal, 24 h, primary screen (AID 1177).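 Further: cultures grown under basal conditions with no added stressor; test concentration not given here.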 The conditions noted are these: S. cerevisiae RM11-1a growth, OD600, 24 h; higher = more signal, called active from +8 up or from −8 down.
Assay [7] is described as follows: growth of efflux-deficient E. coli DRC39 – strain DRC39, OD650, 24 h, E. coli filamentation inducers, primary screen (AID 1178).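 Further: growth measured as culture turbidity by optical density at 650 nm; test concentration not given here.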 As to conditions: E. coli DRC39 acrAB, higher = more signal, called active from +8 up or from −8 down.
A short description of assay [8]: growth of efflux-deficient E. coli DRC39 – strain DRC39, OD650, 48 h, E. coli filamentation inducers, primary screen (AID 1179).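 Further: screen aims at cell division blockers that make cells filament.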 As to conditions: E. coli DRC39 delta-acrAB growth, higher = more signal, called active from +8 up or from −8 down.
Assay [9] can be described thus: viability profiling in RPMI8226 myeloma cells – cell-based, resazurin fluorescence, basal, 24 h, PK04 Diversity Set, profiling panel (AID 1180).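 Further: RPMI8826 multiple myeloma cell line at 5000 cells per well; test concentration not given here.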 As to conditions: higher = more signal. (The colour change of resazurin is a common sign of viable cells or microbes.)
The target of assay [10] is E3 ubiquitin-protein ligase XIAP (Homo sapiens) (UniProt P98170). The experiment in a line: small molecules binding XIAP protein – biophysical, small-molecule microarray, fluorescence 635 nm, primary screen (AID 1181).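 Further: score merges 667 nm emission and signal to noise over triplicate slides.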 As to conditions: higher = more signal.
Sequence of E3 ubiquitin-protein ligase XIAP (Homo sapiens) (P98170 whole entry, looked up): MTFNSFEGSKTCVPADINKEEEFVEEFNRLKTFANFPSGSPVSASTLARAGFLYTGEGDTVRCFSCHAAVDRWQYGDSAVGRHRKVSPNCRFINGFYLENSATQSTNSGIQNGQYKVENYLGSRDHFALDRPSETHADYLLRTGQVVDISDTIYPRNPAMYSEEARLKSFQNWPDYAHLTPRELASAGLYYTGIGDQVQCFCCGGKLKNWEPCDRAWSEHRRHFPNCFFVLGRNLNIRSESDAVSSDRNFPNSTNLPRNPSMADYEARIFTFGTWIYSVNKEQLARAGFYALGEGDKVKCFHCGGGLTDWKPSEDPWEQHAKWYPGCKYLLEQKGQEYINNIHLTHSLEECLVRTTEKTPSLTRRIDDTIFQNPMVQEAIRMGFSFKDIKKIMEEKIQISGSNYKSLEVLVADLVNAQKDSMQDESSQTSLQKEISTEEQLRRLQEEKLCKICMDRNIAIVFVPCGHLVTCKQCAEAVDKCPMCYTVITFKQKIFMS

Each structure is given as a SMILES string. The source made the active and inactive calls. Unless noted, how the calls were made is not given here.

Sequence of Dihydroorotate dehydrogenase (quinone), mitochondrial (Plasmodium falciparum (isolate 3D7)) (Q08210 whole entry, looked up): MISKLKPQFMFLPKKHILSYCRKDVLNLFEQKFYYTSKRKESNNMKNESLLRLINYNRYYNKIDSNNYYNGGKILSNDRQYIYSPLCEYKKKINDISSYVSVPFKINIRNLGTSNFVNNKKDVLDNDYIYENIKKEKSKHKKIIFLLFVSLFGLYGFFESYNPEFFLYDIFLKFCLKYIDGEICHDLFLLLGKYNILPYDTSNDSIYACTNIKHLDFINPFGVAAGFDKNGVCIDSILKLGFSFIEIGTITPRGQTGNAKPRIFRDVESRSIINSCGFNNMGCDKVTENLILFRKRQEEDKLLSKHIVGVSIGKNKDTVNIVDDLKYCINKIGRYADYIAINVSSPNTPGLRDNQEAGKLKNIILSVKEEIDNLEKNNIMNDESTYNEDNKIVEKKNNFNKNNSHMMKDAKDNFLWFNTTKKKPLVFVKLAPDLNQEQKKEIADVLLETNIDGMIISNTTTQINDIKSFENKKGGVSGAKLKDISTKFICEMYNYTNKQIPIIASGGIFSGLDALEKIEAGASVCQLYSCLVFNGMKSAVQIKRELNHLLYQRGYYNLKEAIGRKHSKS

As for `N#Cc1ccc(NN2C(C(O)c3ccco3)C=CC3C(=O)N(c4ccccc4)C(=O)C32)cc1` (stereo not given), the z-score in assay [1] is -0.674; in assay [2] it was -0.36 (inactive); in assay [3], -0.512 (inactive); in assay [5], 1.07 (inactive); in assay [6], 0.293 (inactive); in [7], -2.14 (inactive). The z-score in [8] was -2.13 (inactive); in assay [9], -0.607. The figures for the composite z-score in assay [4] and in assay [10] were 0.0512 (inactive) and 0.0794, respectively.

As for `[N-]=[N+]=Nc1ccccc1[C@H]1OC(c2ccc(OCCCO)cc2)=N[C@@]1(Cc1ccccc1)C(=O)NCc1ccccc1`, the z-score is -0.171 in assay [1]; -1.95 (inactive) in assay [2]; -3.89 (inactive) in assay [3]; 0.124 (inactive) in assay [5]; -0.947 (inactive) in assay [6]; 2.01 (inactive) in [7]. For the same molecule, the results for the z-score in [8] and in [9] were 1.76 (inactive) and -3.99, respectively. Further, the composite z-score in assay [4] was 0.928 (inactive); in assay [10], 0.0917.

With `C=CCC(OC(C)=O)[C@@H]1[C@@H](N(Cc2ccc(-c3cccc(C(F)(F)F)c3)o2)C(=O)c2cccc3ccccc23)c2cc(OCCCO)ccc2N1C(=O)c1ccc(-c2ccccc2)cc1` (stereo not given in full), the z-score in assay [1] is -1.02; in assay [2], -0.0033 (inactive); in [3] it was -1.1 (inactive); in assay [5], -0.416 (inactive); in [6], 0.0679 (inactive); in assay [7], 0.147 (inactive). In addition, the z-score was -0.241 (inactive) in [8] and -0.851 in assay [9]. Moreover, the composite z-score in assay [4] is 0.821 (inactive); in assay [10], -0.031.

As to `C=CCN1C(=O)[C@@]2(O[C@@H](CCn3cc([C@H](O)c4ccccc4)nn3)[C@H]([Si](C)(C)c3ccc(OC)cc3)[C@H]2C)c2cc(NC(=O)c3ccc(OC)cc3)ccc21`, the z-score in assay [1] was -1.55; in assay [2] it was 0.336 (inactive); in assay [3], -2.19 (inactive); in assay [5], 0.389 (inactive); in assay [6], 2.42 (inactive); in [7] it was 0.628 (inactive). Further, the z-score was 0.146 (inactive) in assay [8] and -2.35 in assay [9]. Moreover, the composite z-score in assay [4] was 0.874 (inactive); in [10], 0.176.

Regarding `COc1ccc([Si](C)(C)[C@@H]2[C@@H](CC(=O)N(CCO)Cc3ccccc3)O[C@]3(C(=O)N(C)c4c(Br)cc(C)cc43)[C@H]2C)cc1`, the z-score in [1] was -1.57; in assay [2] it was -0.951 (inactive); in assay [3], -1.79 (inactive); in [5] it was 0.802 (inactive); in assay [6], 1.64 (inactive); in [7] it was -0.109 (inactive). Further, the z-score in [8] was -0.75 (inactive); in assay [9], -2.21. Besides, the composite z-score in [4] is 0.216 (inactive); in [10], -0.174.

For the molecule `O=C1O[C@H](c2ccccc2)[C@H](c2ccccc2)N2[C@H]1[C@@H](C(=O)N1CCCCCCC1)[C@]1(C(=O)Nc3ccc(C#CCCO)cc31)[C@H]2c1ccc(OCCO)cc1`, the z-score in assay [1] is 1.08; in assay [2] it was 0.905 (inactive); in assay [3] it was 0.332 (inactive); in assay [5] it was 0.0568 (inactive); in assay [6] it was -0.0365 (inactive); in [7], 0.136 (inactive). Moreover, the values for the z-score in [8] and in [9] were -0.656 (inactive) and 0.543, respectively. In addition, the figures for the composite z-score in [4] and in assay [10] were 0.521 (inactive) and 2.52, respectively.

Take `C=CCC(OC(C)=O)[C@@H]1[C@@H](N(Cc2cccc3ccccc23)C(=O)c2ccc(C)cc2)c2cc(OCCCO)ccc2N1C(=O)c1ccc2ccccc2c1` (stereo not given in full): the z-score in assay [1] was 0.924; in assay [2] it was -0.0786 (inactive); in assay [3] it was 1.27 (inactive); in assay [5], 0.101 (inactive); in assay [6], -1.7 (inactive); in [7], 1.24 (inactive). Besides, the z-score in assay [8] is 1.8 (inactive); in assay [9] it was 1.04. Also, the composite z-score in [4] is -1.86 (inactive); in [10] it was -0.152.

In the case of `COCCCNC(=O)[C@@]1(C)c2ccccc2C(=O)N(c2ccc(C)cn2)[C@H]1c1ccc(CO)cc1`, the z-score in assay [1] is 0.361; in assay [2], -0.156 (inactive); in assay [3], -0.321 (inactive); in assay [5] it was 0.112 (inactive); in assay [6] it was -0.795 (inactive); in assay [7] it was -0.0985 (inactive). Besides, the z-score in assay [8] was -0.087 (inactive); in assay [9], 0.157. Besides, the composite z-score in [4] is 0.0772 (inactive); in assay [10] it was 0.286.

As for `COc1ccc([Si](C)(C)[C@H]2[C@H](CC(=O)N3CCC[C@H]3CO)O[C@@]3(C(=O)N(Cc4ccc(N5C(=O)c6cccc7cccc5c67)cc4)c4ccccc43)[C@@H]2C)cc1`, the z-score in [1] is -1.83; in assay [2] it was 0.147 (inactive); in [3], -1.61 (inactive); in assay [5] it was 0.189 (inactive); in assay [6] it was 1.02 (inactive); in assay [7], -0.788 (inactive). Further, the z-score is -0.848 (inactive) in assay [8] and -1.16 in [9]. The composite z-score was -1.84 (inactive) in assay [4] and -0.392 in [10].

Regarding `CC1(C)[C@@H]2CC(C(O)C3C=CC4C(=O)N(c5ccccc5)C(=O)C4N3Nc3ccccc3F)=C[C@@H]1C2` (stereo not given in full), the z-score in assay [1] is 1.48; in [2], -0.393 (inactive); in [3], 0.941 (inactive); in assay [5], 0.16 (inactive); in [6] it was -0.393 (inactive); in assay [7], 0.018 (inactive). Also, the z-score in assay [8] was 0.985 (inactive); in assay [9] it was -1.19. Also, the composite z-score was 1.09 (inactive) in [4] and 0.18 in [10].

For `O=C1NC(=O)C2C1C=CC(C(O)c1ccc3c(c1)OCO3)N2Nc1ccc(Cl)cc1Cl` (stereo not given), the z-score was -0.996 in assay [1]; -14 (active) in [2]; -1.33 (inactive) in [3]; 1.38 (inactive) in assay [5]; -0.101 (inactive) in [6]; -0.145 (inactive) in assay [7]. In addition, the z-score in assay [8] is -2.73 (inactive); in [9] it was -0.93. The results for the composite z-score in assay [4] and in assay [10] were -0.703 (inactive) and 0.205, respectively.
